PubChem BioAssay (NCI)
Compounds without any hit were thinned out: in the full panel of roughly 79,000, 15% have a hit. Active and inactive are the calls of the source. Rule as the data show it: active = growth inhibition above about 70%; inactive = the rest.

Assays:
[1] = NCI Yeast Anticancer Drug Screen. Data for the rad50 strain (AID 155);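 also: 0% = growth of vehicle-only cultures of the same strain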; details: S. cerevisiae rad50 strain growth inhibition, stronger effect = higher value
Procedure, shortened: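 Readout: growth inhibition relative to vehicle-treated cultures. Compound exposure was carried out in a genetically defined yeast strain deficient in DNA damage repair.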

[2] = NCI Yeast Anticancer Drug Screen. Data for the mec2-1 strain (AID 157); details: S. cerevisiae mec2-1 strain, stronger effect = higher value
Procedure, shortened: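 Strain: mec2-1 (DNA repair/cell cycle alteration). Compound exposure, then growth measured; inhibition expressed relative to vehicle.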

[3] = NCI Yeast Anticancer Drug Screen. Data for the sgs1 mgt1 strain (AID 161);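 also: 0% = growth of cultures given vehicle only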; details: S. cerevisiae sgs1 mgt1 strain, stronger effect = higher value
Procedure, shortened: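 Genetically altered yeast, compound exposure, growth inhibition relative to vehicle.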

[4] = NCI Yeast Anticancer Drug Screen. Data for the cln2 rad14 strain (AID 165);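 also: 0% = growth equal to vehicle treated cultures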; details: S. cerevisiae cln2 rad14 strain, stronger effect = higher value
Procedure, shortened: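 Compounds are applied to the cln2 rad14 yeast strain, and growth is then compared with that of vehicle-treated cultures to give inhibition.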

[5] = NCI Yeast Anticancer Drug Screen. Data for the bub3 strain (AID 167); details: S. cerevisiae bub3 mutant strain, stronger effect = higher value
Procedure, shortened: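 Readout: yeast growth inhibition, expressed relative to vehicle-only wells. The test organism is a mutant strain from a panel with lesions in DNA repair or checkpoint genes.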

[6] = NCI Yeast Anticancer Drug Screen. Data for the mlh1 rad18 strain (AID 175); details: S. cerevisiae mlh1 rad18 strain growth inhibition, stronger effect = higher value
Procedure, shortened: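 Read-out is yeast growth inhibition, calculated against vehicle-only controls. The compound was applied to a strain engineered with DNA damage repair alterations.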

[7] = at 5.0 µM (retest, dose inferred, filed as 0.5)
[8] = at 50.0 µM (retest, dose inferred, filed as 5.0)

Measured: growth inhibition

O=[N+]([O-])c1ccc(Sc2ccc([N+](=O)[O-])o2)cc1
active: [1]; [7] 95% | [1]; [8] 99% | [2]; [7] 94% | [2]; [8] 100% | [3]; [7] 95% | [3]; [8] 100% | [4]; [7] 89% | [4]; [8] 99% | [5]; [7] 98% | [5]; [8] 99% | [6]; [7] 97% | [6]; [8] 99%
inactive: [1]; at 50.0 µM 13.9% | [2]; at 50.0 µM 16.5% | [3]; at 50.0 µM 52.1% | [4]; at 50.0 µM -9.05% | [5]; at 50.0 µM 60.7% | [6]; at 50.0 µM 59.8%

c1ccc(CN2CCC3(CC2)SSC2(CCN(Cc4ccccc4)CC2)S3)cc1
inactive: [1]; [7] 3% | [1]; [8] 16% | [1]; at 50.0 µM 53.7% | [2]; [7] 2% | [2]; [8] 23% | [2]; at 50.0 µM 23.4% | [3]; [7] 22% | [3]; [8] 67% | [3]; at 50.0 µM 61.2% | [4]; [7] 4% | [4]; [8] 8% | [4]; at 50.0 µM 68.3% | [5]; [7] 5% | [5]; [8] 43% | [5]; at 50.0 µM 27.1% | [6]; [7] 6% | [6]; [8] 32% | [6]; at 50.0 µM 52%

CSc1nnc(CCC(=O)Nc2c(C)cccc2C(C)(C)C)o1
inactive: [1]; [7] -5% | [1]; [8] 1% | [1]; at 50.0 µM -2.5% | [2]; [7] 1% | [2]; [8] 4% | [2]; at 50.0 µM 27.8% | [3]; [7] -14% | [3]; [8] 25% | [3]; at 50.0 µM 10.9% | [4]; [7] 4% | [4]; [8] 7% | [4]; at 50.0 µM 49.6% | [5]; [7] 7% | [5]; [8] 7% | [5]; at 50.0 µM 0.65% | [6]; [7] -9% | [6]; [8] -3% | [6]; at 50.0 µM 1.65%

O=[N+]([O-])/C=C/C=C/c1ccco1
inactive: [1]; [7] -1% | [2]; [7] 3% | [2]; at 50.0 µM 64.2% | [3]; [7] 6% | [4]; [7] 2% | [5]; [7] 7% | [6]; [7] -5%
active: [1]; [8] 98% | [1]; at 50.0 µM 99.6% | [2]; [8] 99% | [3]; [8] 94% | [3]; at 50.0 µM 97.2% | [4]; [8] 99% | [4]; at 50.0 µM 99.1% | [5]; [8] 98% | [5]; at 50.0 µM 99.1% | [6]; [8] 98% | [6]; at 50.0 µM 95.8%

CC(C)[C@H](N)C(=O)NCCNC(=O)[C@@H](N)C(C)C
inactive: [1]; at 50.0 µM -24.6% | [2]; [7] 66% | [2]; at 50.0 µM -4.9% | [3]; [7] 62% | [3]; at 50.0 µM -14.2% | [4]; at 50.0 µM 17.2% | [5]; at 50.0 µM 37.1% | [6]; at 50.0 µM 4.4%
active: [1]; [7] 90% | [1]; [8] 99% | [2]; [8] 99% | [3]; [8] 99% | [4]; [7] 89% | [4]; [8] 99% | [5]; [7] 93% | [5]; [8] 100% | [6]; [7] 89% | [6]; [8] 99%

O/N=C(/Cc1nc2cc(Cl)c(Cl)cc2nc1C/C(=N/O)c1ccncc1)c1ccncc1
inactive: [1]; [7] 5% | [1]; [8] 65% | [2]; [7] 11% | [3]; [7] 4% | [3]; [8] 55% | [4]; [7] 6% | [4]; [8] 68% | [5]; [7] 5% | [6]; [7] 1% | [6]; [8] 47%
active: [1]; at 50.0 µM 82.2% | [2]; [8] 77% | [2]; at 50.0 µM 87.6% | [3]; at 50.0 µM 79% | [4]; at 50.0 µM 84.5% | [5]; [8] 77% | [5]; at 50.0 µM 74% | [6]; at 50.0 µM 89.5%

CCN(CC)CCOc1cccc2c1C(=O)c1c(O)cccc1C2=O
active: [1]; [8] 72% | [2]; [8] 70% | [3]; at 50.0 µM 71.2% | [4]; at 50.0 µM 74.3% | [6]; [8] 79%
inactive: [1]; [7] 12% | [1]; at 50.0 µM 59.4% | [2]; [7] -21% | [2]; at 50.0 µM 39.3% | [3]; [7] 4% | [3]; [8] 54% | [4]; [7] 5% | [4]; [8] 38% | [5]; [7] 8% | [5]; [8] 47% | [5]; at 50.0 µM 35.9% | [6]; [7] -1% | [6]; at 50.0 µM 62.4%

CC(C)(C)c1cc(C(c2cc3c(cc2O)OCO3)N2CCOCC2)cc(C(C)(C)C)c1O (stereo not given)
inactive: [1]; at 50.0 µM 69.9% | [2]; [7] 59% | [2]; at 50.0 µM 64.6% | [4]; [7] 52% | [4]; at 50.0 µM 57.7% | [5]; [7] 68% | [5]; at 50.0 µM 63% | [6]; [7] 69% | [6]; at 50.0 µM 7.8%
active: [1]; [7] 87% | [1]; [8] 95% | [2]; [8] 97% | [3]; [7] 99% | [3]; [8] 95% | [3]; at 50.0 µM 72.2% | [4]; [8] 96% | [5]; [8] 96% | [6]; [8] 97%

CCCCCCc1ccc(O)cc1O
active: [1]; [8] 98% | [1]; at 50.0 µM 99.5% | [2]; [8] 100% | [2]; at 50.0 µM 99.8% | [3]; [8] 100% | [3]; at 50.0 µM 99.5% | [4]; [8] 99% | [4]; at 50.0 µM 99.5% | [5]; [8] 99% | [5]; at 50.0 µM 99.5% | [6]; [8] 99%
inactive: [1]; [7] 5% | [2]; [7] -3% | [3]; [7] -1% | [4]; [7] -4% | [5]; [7] -1% | [6]; [7] -1% | [6]; at 50.0 µM 36%

CC(C)(C)c1cc(C(O)(C(F)(F)F)C(F)(F)F)c(Cl)c(C(O)(C(F)(F)F)C(F)(F)F)c1
inactive: [1]; [7] 10% | [2]; [7] 13% | [3]; [7] 11% | [4]; [7] 24% | [5]; [7] 14% | [6]; [7] 8%
active: [1]; [8] 99% | [1]; at 50.0 µM 99.5% | [2]; [8] 98% | [2]; at 50.0 µM 99.7% | [3]; [8] 99% | [3]; at 50.0 µM 99.7% | [4]; [8] 99% | [4]; at 50.0 µM 99% | [5]; [8] 99% | [5]; at 50.0 µM 99.8% | [6]; [8] 99% | [6]; at 50.0 µM 99.5%
